For 12 compounds, Potency results are on record in PubChem BioAssay (Tox21).

Inconclusive results are not listed. Entries that show only a call come without a potency. The source made the active and inactive calls. Calls come from the whole dose curve; as a rule, active = well fitted inhibition curve with a large enough effect in the repeat runs; inconclusive = weak or mixed curves, or effect the other way; inactive = no such curve, though single readings can be large or run the other way.
Potency is the fitted concentration of half-maximal effect.

Androgen receptor (Homo sapiens), sequence (P10275 whole entry, looked up): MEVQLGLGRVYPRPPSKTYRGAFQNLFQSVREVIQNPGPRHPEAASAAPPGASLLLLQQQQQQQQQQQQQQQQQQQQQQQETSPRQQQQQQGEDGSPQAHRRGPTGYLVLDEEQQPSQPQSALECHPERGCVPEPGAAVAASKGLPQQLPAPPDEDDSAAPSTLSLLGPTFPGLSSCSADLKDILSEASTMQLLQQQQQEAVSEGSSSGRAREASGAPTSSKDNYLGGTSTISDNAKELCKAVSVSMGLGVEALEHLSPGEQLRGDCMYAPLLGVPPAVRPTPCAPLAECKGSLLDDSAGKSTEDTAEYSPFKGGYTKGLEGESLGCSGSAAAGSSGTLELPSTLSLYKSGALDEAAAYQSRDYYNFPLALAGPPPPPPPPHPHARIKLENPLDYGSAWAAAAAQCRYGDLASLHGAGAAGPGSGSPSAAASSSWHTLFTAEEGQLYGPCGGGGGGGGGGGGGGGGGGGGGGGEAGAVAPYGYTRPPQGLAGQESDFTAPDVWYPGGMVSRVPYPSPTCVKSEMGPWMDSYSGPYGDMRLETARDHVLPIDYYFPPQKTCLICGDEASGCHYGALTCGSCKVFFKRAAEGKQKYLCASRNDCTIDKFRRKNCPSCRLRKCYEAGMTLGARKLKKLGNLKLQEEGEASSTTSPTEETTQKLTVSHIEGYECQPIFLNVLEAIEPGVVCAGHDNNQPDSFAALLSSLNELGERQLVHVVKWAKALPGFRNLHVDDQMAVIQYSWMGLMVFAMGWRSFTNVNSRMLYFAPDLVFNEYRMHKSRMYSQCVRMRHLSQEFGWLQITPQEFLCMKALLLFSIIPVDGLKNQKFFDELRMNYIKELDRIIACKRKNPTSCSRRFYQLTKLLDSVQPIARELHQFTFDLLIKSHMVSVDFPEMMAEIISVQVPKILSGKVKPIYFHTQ

The target of this assay is Androgen receptor (Homo sapiens) (UniProt P10275). Nature of the assay: qHTS assay to identify small molecule antagonists of the androgen receptor (AR) signaling pathway using the MDA cell line (AID 743042; note: nearly all actives have a fitted effect of over 55% in size). Conditions: MDA-kb2 AR-luc, MMTV luciferase, R1881 antagonist, 16 h; series mostly up to 70.3 µM. The procedure, abridged:
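Antagonist mode: compounds plus R1881 agonist added to MDA-kb2 AR-luc cells, incubated 16 h at 37C. Luciferase reporter luminescence quantified, with multiplexed CellTiter-Fluor readout for cell viability.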
On to `C=C1c2c(Cl)ccc(O)c2C(O)=C2C(=O)[C@]3(O)C(O)=C(C(N)=O)C(=O)[C@@H](N(C)C)[C@@H]3[C@@H](O)[C@H]12`, for which the Potency result was “inactive”.

As to `CCC(c1ccccc1)c1noc(CCN(CC)CC)n1` (configuration not stated), the Potency result is “inactive”.

For the compound `CC(C)(C)NC(=O)[C@H]1CC[C@H]2[C@@H]3CC=C4C=C(C(=O)O)CC[C@]4(C)[C@H]3CC[C@]12C`, the Potency entry is “inactive”.

Take `CCC(=O)OCC(=O)[C@@]1(OC(=O)CC)[C@H](C)C[C@H]2[C@H]3[C@H]([C@@H](O)C[C@@]21C)[C@@]1(C)C=CC(=O)C=C1C[C@H]3Cl`: the Potency entry was “inactive”.

Regarding `CCN(CC)c1ccc(N=Nc2ccc(S(=O)(=O)N(C)C)cc2)c(S(=O)(=O)NCC[n+]2ccccc2)c1`, the Potency result is “inactive”.

On to `CC(NNC(=O)c1ccccc1)c1ccccc1` (configuration not stated), for which the Potency entry was “inactive”.

For `CCOC(=O)O[C@]1(C(=O)COC(=O)CC)CC[C@H]2[C@@H]3CCC4=CC(=O)C=C[C@]4(C)[C@H]3[C@@H](O)C[C@@]21C`, the Potency result was “inactive”.

As to `COc1ccc2c(=O)c(C)c(-c3ccccc3)oc2c1CN(C)C`, the Potency entry is “inactive”.

Consider `Cc1cccc(C)c1N(CCCc1cccnc1)C(=O)C(C)N` (configuration not stated), for which the Potency entry was “inactive”.

For the compound `O=S(=O)(O)c1cc(O)c2c(N=Nc3ccc(Nc4ccccc4)c4c(S(=O)(=O)O)cccc34)cc(S(=O)(=O)O)cc2c1`, the Potency was 16.8 µM (active).

Turning to `Cc1cc(Nc2ccccc2C(=O)O)ccc1Cl`, the Potency entry is “inactive”.

Take `CCC(=O)NCCC1CCc2ccc3c(c21)CCO3` (configuration not stated): the Potency result is “inactive”.
